# Screening results from PubChem BioAssay.
# L major viab – Leishmania major promastigote growth inhibition; Leishmania major promastigotes, resazurin fluorescence viability; inhibition, % at 10 µM; hit rate 9% among 200,000; in the data active = inhibition above about 50%;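 also: promastigotes grown with compound for 44 hours at 28 °C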
# ROMK primary – human ROMK K+ channel modulation, primary screen; B-score at 10 µM; Tet-inducible ROMK, thallium flux fluorescence; actives lie on both sides; P48048; hit rate 2% among 130,000; AID 1918;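 active = signal ratio slope over the read window, or its plate-corrected B-score, at least 3 SD from the plate mean, either direction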;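 also: B-score of the F/F0 ratio slope over 7 to 12 s after thallium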
# Target sequence (P48048 whole entry, looked up): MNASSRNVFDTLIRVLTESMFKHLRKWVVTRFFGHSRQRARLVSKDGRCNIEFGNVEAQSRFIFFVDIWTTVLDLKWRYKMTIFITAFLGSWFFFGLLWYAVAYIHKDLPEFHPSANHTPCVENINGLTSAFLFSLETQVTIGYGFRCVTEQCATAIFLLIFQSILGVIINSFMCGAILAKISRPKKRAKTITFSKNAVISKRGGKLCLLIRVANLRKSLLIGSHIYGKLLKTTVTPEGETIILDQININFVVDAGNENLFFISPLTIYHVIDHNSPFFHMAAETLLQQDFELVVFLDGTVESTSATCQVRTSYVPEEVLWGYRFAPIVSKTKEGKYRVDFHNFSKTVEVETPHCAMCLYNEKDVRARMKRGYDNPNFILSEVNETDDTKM
# WT yeast gro inh – growth inhibition of WT yeast, mitochondrial fusion screen; inhibition, % at 10 µM; hit rate 2.1% among 190,000; mitochondrial fusion phenotypic screen, WT strain; in the data active = inhibition above about 58%; tested in S. cerevisiae
# m-calpain inh – blocks pig calpain II enzyme activity | purified calpain II, fluorogenic peptide substrate, 30 min | inhibition, % at 16 µM | hit rate 0.37% among 220,000;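 active = inhibition above about 50%, limit read from the data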
# KCC2 mod – modulates chloride dependent transport by human KCC2; Q9H2X9; KCC2 cells, thallium flux FluoZin-2 fluorescence; B-score of Tl+ flux slope (higher = more flux/activation; lower = inhibition) at 10 µM; hit rate 2.2% among 190,000;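 active = thallium flux slope and its plate-corrected score both differing from the plate sample mean at a set confidence after two filtering rounds, in either direction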;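 also: slope of fluorescence scaled to starting intensity during 10 to 20 s after thallium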
# Numbers without * were called inactive; i = inactive; . = not tested or not shown. Sampled rows, rich in hits. Any-hit rate of the full collection: about 12%.
SMILES,L major viab,ROMK primary,WT yeast gro inh,m-calpain inh,KCC2 mod
O=C(C1CCCCC1)N(Cc1nc2sc3c(c2c(=O)[nH]1)CCCC3)Cc1cccs1,1.8,.,58.6*,-207.8,0.0358
C=CCN(c1ccccc1)S(=O)(=O)c1cccc(C(=O)Oc2ccc3c(C)cc(=O)oc3c2)c1,-3.5,.,0.3,-428.9,-0.526
COc1ccc(/C=N/NC(=O)c2ccc(N(C)S(=O)(=O)c3ccccc3)cc2)cc1OC,67.0*,.,-0.1,-44.3,-0.24
C=C(C)CNC(=S)N/N=C(\C)c1ccc(Cl)s1,20.2,.,41.5,4.4,12.7*
COc1cc2c(cc1OC)C(c1ccccc1)N(C(=O)CCl)CC2 (stereo not given),98.9*,.,-5.9,-1.7,0.933
C=CCN1C(=O)C(Cc2ccccc2Cl)SC1=Nc1ccc(C(=O)O)cc1 (stereo not given),.,.,.,4.9,0.69
O=C(CCl)Nc1cn(-c2ccccc2)nc1-c1ccccc1,98.8*,-1.18,29.4,9.3,0.924
O=C(NCCCn1ccnc1)c1cc(-c2ccc(Cl)cc2)nc2ccccc12,98.5*,.,-4.2,-47.1,-0.674
CNC(=S)N(Cc1cc2cc(C)cc(C)c2[nH]c1=O)C1CCCC1,60.1*,-1.1,22.4,-11.6,-1.73
CCOC(=O)c1c(NS(=O)(=O)c2ccc(Br)cc2)sc2c1CCC2,-5.5,3.15*,65.1*,-77.6,118*
Cc1ccc(Cn2nc3c(cc2=O)CCc2ccccc2-3)cc1,-3.5,-2.31,73.8*,28.6,.
CCCCC(CC)C(=O)Nc1ncc([N+](=O)[O-])s1 (stereo not given),59.0*,.,52.2,-3.4,-3.3
CCOC(=O)C1(Cc2cccc(F)c2)CCN(C(=O)C2CCCO2)CC1 (stereo not given),-3.1,.,6.5,9.3,-0.0581
CCN1CCc2nc(NC(=O)CC(c3ccccc3)c3ccccc3)sc2C1,55.5*,.,17.8,-59.4,-0.539
COc1ccc(N=C2C(=O)Nc3ccccc32)cc1,100.0*,.,-8.3,3.3,-0.085
C/C(=C(\C#N)C(=O)NCCN1CCOCC1)N(C)C,-8.3,1.05,16.8,-1.6,0.434
CC1CC(C)(C)NC(=S)N1CC(=O)NCc1ccc(Cl)cc1 (stereo not given),-5.7,-0.152,-2.5,16.0,0
O=C(COc1ccccc1O)NNc1ccccc1,74.2*,0.337,29.7,8.0,0.7
COC(=O)CCS(=O)(=O)c1nc(-c2ccccc2)cc(C(F)(F)F)n1,3.3,.,19.2,4.9,.
Cc1ccc(NC(=O)COC(=O)CSC(=S)N2CCOCC2)cc1,-8.2,-0.802,-4.8,-11.4,0.0294
COc1ccc(N=C2C(=O)N3c4c(cccc42)C(C)=CC3(C)C)cc1,97.1*,.,-11.2,25.7,-1.04
COc1ccc(/C=C2\N=C(SC)NC2=O)cc1,23.1,-1.2,1.8,4.2,16.2*
CN(C)c1ccc(/C=N\NC(=O)CC#N)cc1,-1.9,0.592,-21.5,-238.3,0.534
COc1cccc(N2C(=O)CC(NNC(=O)c3cccs3)C2=O)c1 (stereo not given),62.7*,0.236,6.6,-3.1,-0.0311
CCc1ccc(OCC(=O)NC(NC(=S)Nc2ccc(Cl)cc2)C(Cl)(Cl)Cl)cc1 (stereo not given),60.8*,-0.254,0.9,-5.8,1.47
SMILES,L major viab,ROMK primary,WT yeast gro inh,m-calpain inh,KCC2 mod
O=C(c1ccco1)N1CCN(S(=O)(=O)c2ccc([N+](=O)[O-])cc2)CC1,12.5,0.2,1.2,-27.3,0.846
O=C(Nc1cccc(F)c1)NC1CCN(Cc2ccccc2)CC1,56.5*,-2.04,8.0,-2.4,0.0116
Cc1ccc(-c2ccc(/C=N/n3cnnc3)o2)cc1Cl,71.0*,.,27.3,-47.2,0.0384
CCc1cc2c(=O)n(Cc3ccco3)c(SCC(=O)N(C)C3CCS(=O)(=O)C3)nc2s1 (stereo not given),9.9,-0.069,-14.1,-35.0,0.18
COCCN1Cc2cccc(C(=O)Nc3c(C)cc(C)cc3C)c2C1=O,71.8*,-1.03,15.5,42.2,0.0912
CC(=O)O/N=C/c1c(Cl)n(C)c2ccccc12,7.8,-0.887,4.5,-15.5,-0.514
COc1ccccc1-c1nnc(SC(C(=O)c2c[nH]c3ccccc23)c2ccccc2)n1C (stereo not given),8.2,.,2.1,-65.8,-1.99
Cc1ccc(Cn2ccc(NC(=O)c3cc(-c4ccc(Cl)cc4)on3)n2)cc1,57.5*,1.02,-18.4,-13.3,.
CC(=O)c1cccc(CN2CCN(Cc3ccc(F)cc3)C(CCO)C2)c1 (stereo not given),87.2*,0.112,-8.7,-11.0,.
CCN(CC)CCOc1cccc(C(C)C)c1,83.3*,0.473,8.1,3.9,0.147
CC1(C)COC2(OC1)C(=O)N(CN1CCOCC1)c1ccccc12,11.7,-0.937,7.4,8.5,0
CC(C)c1ccc(N2C(=O)CC(NNC(=O)c3ccccc3Cl)C2=O)cc1 (stereo not given),.,0.523,.,-2.3,0.0446
O=[N+]([O-])c1ccccc1CNC(Cc1ccccc1)c1ccccc1 (stereo not given),90.4*,1.62,38.7,13.4,-0.23
Nc1ccc(C(=O)c2cccs2)cc1[N+](=O)[O-],0.6,0.131,1.9,0.1,-0.0539
c1cc(CNc2ccc3c(c2)OCO3)ccn1,36.3,.,-3.2,-66.4,0.658
CC1(C)CC(NC(=S)Nc2ccc([N+](=O)[O-])cc2)CC(C)(C)N1,10.4,-0.903,-6.3,11.9,0.326
Cc1ccc(C)c2[nH]c(=O)c(CN(Cc3nnnn3C3CCCCC3)CC3CCCO3)cc12 (stereo not given),99.6*,.,-1.5,-20.3,.
NC(=O)CC(NC(=O)Cc1ccc(Br)cc1)c1ccc(N2CCN(c3ccc(F)cc3)CC2)c([N+](=O)[O-])c1 (stereo not given),.,.,.,-28.4,-0.289
Cc1ccc([N+](=O)[O-])cc1NC(=O)C(C)NS(=O)(=O)c1ccc(F)cc1 (stereo not given),-0.7,0.493,3.8,-17.8,0.319
CCCOc1ccc(-c2nc(OCC)c3ccccc3n2)cc1,-3.4,-0.0402,60.0*,-49.0,.
CCOc1ccc(C2Nc3cccc4cccc(c34)N2)cc1OC,68.7*,-0.443,2.5,-81.5,-0.266
N#Cc1ccc(Oc2ccc(-c3cnc4ccccc4n3)cc2)cc1C#N,-4.4,.,-16.5,5.8,-1.1
COc1ccc(CNC(=O)C(OC(C)=O)c2ccccn2)cc1 (stereo not given),10.1,0.533,2.0,-44.8,0.647
Cc1csc2c(N(C)CCO)ncnc12,.,.,.,5.7,-0.495
CCc1nc2ccccc2c(C(=O)Oc2cccc3cccnc23)c1C,2.2,-0.26,0.3,-20.1,.
CC(CCc1ccccc1)NC(=O)c1cccs1 (stereo not given),-1.0,.,1.0,-15.7,.
Cc1ccccc1CSc1nc(-c2ccccc2)cc(=O)[nH]1,-4.1,.,1.2,16.9,0.371
